Bioassay records: PubChem, National Center for Advancing Translational Sciences (NCATS)
SARS PLP yeast – qHTS of Yeast-based Assay for SARS-CoV PLP; S. cerevisiae expressing SARS-CoV PLpro, growth rescue; Potency, µM (highest dose often 32.9 µM), actives largely listed as activators; hit rate 0.19% among 330,000; AID 485353, 2010; further: nearly all actives have a fitted effect of over 55% in size
Pf growth 96h – Primary qHTS for delayed death inhibitors of the malarial parasite plastid, 96 hour incubation; P. falciparum luciferase reporter growth, 96 h; Potency, µM (top dose mostly 28.7 µM), most hits filed as inhibitors; hit rate 6.9% among 320,000; active means well fitted inhibition curve with a large enough effect; inconclusive means small, poorly fitted or top-dose-only effect, or another doubt; inactive means no such curve, though single readings can be large or run the other way
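Two-generation exposure (96 h) targets delayed-death phenotype. Reporter parasites carrying integrated firefly luciferase, in red cells at 2% hematocrit and 0.05% parasitemia final, kept at 37 C, 5% CO2; luminescence loss indicates inhibition.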
RE007 growth inh – qHTS Assay for Inhibitors of the HIV-1 protein Vpr; hit rate 0.21% among 360,000; S. pombe RE007 Vpr strain, BacTiter-Glo ATP luminescence, 24 h; Potency, µM (top dose mostly 92.2 µM), usual class: inhibitors; active means well fitted falling curve with a large enough effect; inconclusive means small, poorly fitted or top-dose-only effect; inactive means no such curve, though single readings can be large or run the other way; further: nearly all actives have a fitted effect of over 50% in size
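Fission yeast strain RE007, carrying one chromosomally integrated HIV-1 vpr copy, was seeded at OD 0.01 in PMG+AL medium with 23 nL pinned compound. After 24 h at 30 °C and 99% humidity, viability was read by BacTiter-Glo luminescence.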
NS1 function inh – qHTS Assay for Inhibitors of Influenza NS1 Protein Function | Potency, µM (titrated, usually from 46.1 µM) | hit rate 0.4% among 270,000 | AID 2326, 2010; further: actives are rising curves; nearly all actives have a fitted effect of over 50% in size
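S. cerevisiae expressing influenza A NS1, grown in glucose, washed, then diluted 1:100 into pH 6.0 -URA galactose medium with 23 nl compound. Growth recovery read as OD600; NS1-free strain serves as control.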
Pf growth 48h – Primary qHTS for delayed death inhibitors of the malarial parasite plastid, 48 hour incubation | Potency, µM (doses to about 28.7 µM), hits mostly inhibitors | P. falciparum luciferase growth in erythrocytes, 48 h | AID 504832, 2011 | hit rate 5.9% among 310,000; active means well fitted inhibition curve with a large enough effect; inconclusive means small, poorly fitted or top-dose-only effect, or another doubt; inactive means no such curve, though single readings can be large or run the other way
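Parasite viability was followed by luminescence of a genomically integrated firefly luciferase. Cultures held 0.1% parasitemia at 2% hematocrit (final), incubated under 5% CO2 at 37 C.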
Numbers stand for hits; [ ] = dose if it differs, or a comment. This is a sample that favours compounds with a hit; in the whole collection about 9.5% have one here. Unless noted, the call rests on the fitted dose curve.

What do the screens show for `COc1ccc(OCC(=O)NNC(=O)c2cccnc2)cc1`?
SARS PLP yeast: inactive; Pf growth 96h: inactive; RE007 growth inh: inactive; NS1 function inh: inactive; Pf growth 48h: inactive

How did Cc1ccc2c(c1)c(N=NC(N)=S)c(O)n2Cc1ccccc1 do in these assays?
SARS PLP yeast: inactive; Pf growth 96h: inconclusive; RE007 growth inh: inactive; NS1 function inh: inactive; Pf growth 48h: inactive

Results for COC(=O)c1ccc(NC(=O)c2ccc3c(c2)OCO3)cc1 ?
SARS PLP yeast: inactive; Pf growth 96h: 15µM; RE007 growth inh: inactive; NS1 function inh: inactive; Pf growth 48h: inactive

How did Cc1cn([C@H]2C[C@H](O)[C@@H](CNCc3cnc(N4CCOCC4)s3)O2)c(=O)[nH]c1=O do in these assays?
RE007 growth inh: inactive

What do the screens show for `Cc1ccc(S(=O)(=O)C2(C(=O)N3CCCCCC3)CC2)cc1`?
SARS PLP yeast: inactive; Pf growth 96h: 4.15µM; RE007 growth inh: inactive; NS1 function inh: inactive; Pf growth 48h: inactive

Results for COc1c(NC=O)c2c(c([N+](=O)[O-])c1OC)C(=O)OC2 ?
RE007 growth inh: inactive

How did CCC(=O)O[C@@H](OP(=O)(CCCCc1ccccc1)CC(=O)N1C[C@H](C2CCCCC2)C[C@H]1C(=O)O)C(C)C (stereo partly specified) do in these assays?
Pf growth 96h: 5.4µM; Pf growth 48h: inactive

How did O=C(CSc1ccc(-c2ccco2)nn1)c1cccc([N+](=O)[O-])c1 do in these assays?
SARS PLP yeast: inactive; Pf growth 96h: 13µM; RE007 growth inh: inactive; NS1 function inh: inactive; Pf growth 48h: inconclusive

What do the screens show for `O=C(Nc1ccc(Cl)cc1)Nc1ccccc1Sc1ncc([N+](=O)[O-])s1`?
SARS PLP yeast: inactive; Pf growth 96h: inactive; RE007 growth inh: inactive; NS1 function inh: inactive; Pf growth 48h: 2.62µM

Results for O=C(C1CCN(C2CC(=O)N(c3cccc(Cl)c3)C2=O)CC1)N1CCCCCC1 (stereo unspecified) ?
SARS PLP yeast: inactive; Pf growth 96h: inactive; RE007 growth inh: 7.1µM; NS1 function inh: inactive; Pf growth 48h: inactive

Results for COc1cc(/C=N/Nc2nc(C)cc(C)n2)ccc1O ?
RE007 growth inh: inactive

What do the screens show for `CCC1OC(=O)CC(O)C(C)[C@@H](O[C@@H]2OC(C)[C@H](O[C@@H]3C[C@@](C)(O)C(O)C(C)O3)C(N(C)C)C2O)[C@H](CC=O)CC(C)C(=O)/C=C/C(C)=C/[C@@H]1COC1OC(C)C(O)C(OC)[C@@H]1OC` (stereo partly specified)?
Pf growth 96h: 0.76µM; Pf growth 48h: inconclusive

Results for O=S1(=O)C[C@@H](N2CCC(Cc3ccccc3)CC2)[C@H](COCc2ccccc2)N1 ?
RE007 growth inh: inactive

How did Clc1ccc(Nc2nnc(Cc3ccncc3)c3ccccc23)cc1 do in these assays?
Pf growth 96h: 6.75µM; Pf growth 48h: 13.5µM

What do the screens show for `C/C(=N/NC(N)=S)c1ccc(Br)s1`?
SARS PLP yeast: inactive; Pf growth 96h: inactive; RE007 growth inh: inactive; NS1 function inh: inactive; Pf growth 48h: 15µM

Results for O=C(O)c1ccc(Nc2c3ccccc3nc3ccccc23)cc1 ?
SARS PLP yeast: inactive; Pf growth 96h: inactive; RE007 growth inh: inactive; NS1 function inh: inactive; Pf growth 48h: 2.1µM

What do the screens show for `COc1cc(NC(=O)CN2C(=O)c3ccccc3S2(=O)=O)cc(OC)c1`?
SARS PLP yeast: inactive; Pf growth 96h: inactive; RE007 growth inh: inactive; Pf growth 48h: inactive

How did O=S(=O)(c1cccc(C(F)(F)F)c1)N1c2ccccc2-n2cccc2[C@H]1c1cccnc1 do in these assays?
NS1 function inh: inactive

Results for CC(C)/C=C1\CCc2c([nH]c3ccccc23)C1=O ?
SARS PLP yeast: inactive; Pf growth 96h: inconclusive; RE007 growth inh: inactive; NS1 function inh: inactive; Pf growth 48h: inconclusive

Results for CC(=O)N1CCN(c2nc3ccc([N+](=O)[O-])cc3s2)CC1 ?
SARS PLP yeast: inactive; Pf growth 96h: inactive; RE007 growth inh: inactive; NS1 function inh: inactive; Pf growth 48h: inactive

What do the screens show for `O=C(NNC1=Nc2ccccc2SC1)c1ccc(Cl)cc1`?
SARS PLP yeast: inactive; Pf growth 96h: inconclusive; RE007 growth inh: inactive; NS1 function inh: inactive; Pf growth 48h: inconclusive

What do the screens show for `N#Cc1ccc(-c2cccnc2)nc1SCC(=O)Nc1sc2c(c1C#N)CCC2`?
SARS PLP yeast: inactive; Pf growth 96h: 1.47µM; RE007 growth inh: inactive; NS1 function inh: inactive; Pf growth 48h: inconclusive

What do the screens show for `O=C(Nc1ccccn1)c1ccco1`?
SARS PLP yeast: inactive; Pf growth 96h: inactive; RE007 growth inh: inactive; NS1 function inh: inactive; Pf growth 48h: inactive

What do the screens show for `Cc1ccccc1OCCOC(=O)c1ccc(S(=O)(=O)N2CCCC2)cc1`?
SARS PLP yeast: inactive; Pf growth 96h: inconclusive; RE007 growth inh: inactive; Pf growth 48h: inconclusive

How did CCc1cccc(NC(=O)CN(C)C2=NS(=O)(=O)c3ccccc32)c1 do in these assays?
SARS PLP yeast: inactive; Pf growth 96h: 11.7µM; RE007 growth inh: inactive; Pf growth 48h: inconclusive

What do the screens show for `CCOc1ccccc1N1C(=O)c2ccc(S(=O)(=O)c3ccc(C(=O)O)cc3)cc2C1=O`?
SARS PLP yeast: inactive; Pf growth 96h: 0.17µM; RE007 growth inh: inactive; NS1 function inh: inactive; Pf growth 48h: inactive

What do the screens show for `O=C(Nc1cnns1)Oc1ccccc1`?
RE007 growth inh: inactive

What do the screens show for `CCc1cc2c(=O)c(-c3cnn(-c4ccccc4)c3)c(C(F)(F)F)oc2c(CN(C)C)c1O`?
SARS PLP yeast: inactive; RE007 growth inh: inactive; NS1 function inh: inactive; Pf growth 48h: 6.6µM

Results for Cc1cc(C)cc(N(CC(=O)NCc2ccccc2)C(=O)CCC(=O)Nc2ccccn2)c1 ?
SARS PLP yeast: inactive; Pf growth 96h: inactive; RE007 growth inh: inactive; NS1 function inh: inactive; Pf growth 48h: 2.08µM

Results for Cc1cc2cc(C#N)c(SCC(=O)Nc3nonc3C)nc2cc1C ?
SARS PLP yeast: inactive; Pf growth 96h: inactive; RE007 growth inh: inactive; NS1 function inh: inactive; Pf growth 48h: inactive

What do the screens show for `CCc1ccc(OCCCC(=O)NCc2ccco2)cc1`?
SARS PLP yeast: inactive; Pf growth 96h: inactive; RE007 growth inh: inactive; NS1 function inh: inactive; Pf growth 48h: inconclusive

What do the screens show for `COCC(C)n1c(COc2ccccc2F)nnc1SCC(=O)c1c(N)n(C)c(=O)n(C)c1=O` (stereo unspecified)?
SARS PLP yeast: inactive; Pf growth 96h: inconclusive; RE007 growth inh: inactive; NS1 function inh: inactive; Pf growth 48h: 10µM

What do the screens show for `O=C(N/N=C/c1ccc(O)cc1)/C(=C/c1ccccc1)CCO`?
SARS PLP yeast: inactive; Pf growth 96h: inconclusive; RE007 growth inh: inactive; NS1 function inh: inactive; Pf growth 48h: 13µM

What do the screens show for `c1ccc2c[n+](Cc3ccnc4ccccc34)ccc2c1`?
NS1 function inh: inactive

What do the screens show for `CCCOc1ccc(Cn2c(C)nc([N+](=O)[O-])c2SCC(O)COC)cc1[N+](=O)[O-]` (stereo unspecified)?
SARS PLP yeast: inactive; Pf growth 96h: 10.4µM; RE007 growth inh: inactive; NS1 function inh: inactive; Pf growth 48h: inconclusive

What do the screens show for `COc1cc(/C=C/C(=O)OCC(=O)Nc2cc(S(=O)(=O)N3CCCC3)ccc2Cl)cc(OC)c1OC`?
SARS PLP yeast: inactive; RE007 growth inh: inactive
